# Screens as filed in PubChem.
# Most compounds without a hit are left out; they make up all but 3% or so of the library.
# PAFAH1B3 inh: blocks human PAF acetylhydrolase 1B catalytic subunit 3. Q15102. recombinant PAFAH1B3, FP-rhodamine probe, fluorescence polarization. inhibition, % at 3.39 µM. actives 0.28% (n = 340,000);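 active means inhibition above the screen-wide average of all tested compounds plus 3 SD, cut at about 25% in these data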;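 further: 0% = enzyme with DMSO only and 100% = wells lacking PAFAH1B3 protein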
# PAFAH1B2 FP inh: PAFAH1B2 (human) inhibition; P68402; recombinant PAFAH1B2, FP-rhodamine activity probe, fluorescence polarization; inhibition, % at 3.39 µM; actives 1.2% (n = 340,000);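 active means inhibition above the mean of all tested compounds plus 3 SD, cut at about 24% in these data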;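 further: 0% = enzyme with DMSO and 100% = wells lacking PAFAH1B2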
# CTSL1 counter: blocks F. hepatica cathepsin L1 in PFM18AAP counter-screen | actives 0.49% (n = 300,000) | inhibition, % at 5.96 µM | AID 1906 | recombinant F. hepatica cathepsin L1, Z-Leu-Arg-MCA fluorescence;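 active means inhibition above the mean of all tested compounds plus 3 SD, set per screening campaign, cut at about 17% in these data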;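 further: 0% = plate median of test compound wells and 100% = 1 µM Z-Phe-Ala-diazomethylketone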
# PP5 inh: blocks human protein phosphatase 5 activity | P53041 | inhibition, % at 6.7 µM | actives 0.18% (n = 320,000) | purified PP5c, OMFP substrate fluorescence | AID 1987;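 active means inhibition above the campaign's mean inhibition across all tested compounds plus 3 SD, cut at about 9.5% in these data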;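 further: 0% = DMSO only and 100% = 100 µM cantharidin control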
# Target sequence (P53041 whole entry, looked up): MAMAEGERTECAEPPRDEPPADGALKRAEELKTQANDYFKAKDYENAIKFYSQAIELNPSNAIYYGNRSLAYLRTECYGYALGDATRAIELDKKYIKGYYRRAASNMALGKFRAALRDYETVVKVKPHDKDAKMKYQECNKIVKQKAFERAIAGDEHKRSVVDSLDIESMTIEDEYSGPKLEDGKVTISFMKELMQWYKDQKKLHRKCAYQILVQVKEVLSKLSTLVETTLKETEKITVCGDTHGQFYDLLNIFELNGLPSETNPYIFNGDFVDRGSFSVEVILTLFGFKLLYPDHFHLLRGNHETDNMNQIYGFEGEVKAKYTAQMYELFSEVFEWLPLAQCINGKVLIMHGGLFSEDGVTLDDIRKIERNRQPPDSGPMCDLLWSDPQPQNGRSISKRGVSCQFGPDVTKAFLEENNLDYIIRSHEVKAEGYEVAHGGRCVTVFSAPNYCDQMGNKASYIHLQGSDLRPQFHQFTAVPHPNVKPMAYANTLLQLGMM
# PAFAH2 FP inh: PAFAH2 (human) inhibition; recombinant PAFAH2, FP-rhodamine activity probe, fluorescence polarization; Q99487; inhibition, % at 3.39 µM; AID 492956; actives 0.99% (n = 340,000);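 active means inhibition above the mean over all tested compounds plus 3 SD, cut at about 30% in these data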;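 further: inhibitors block probe labeling of enzyme so polarization drops; 0% = enzyme with DMSO and 100% = wells lacking PAFAH2 protein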
# pPAFAH FP inh: pPAFAH (human) enzyme inhibition; Q13093; recombinant pPAFAH, FP-rhodamine probe fluorescence polarization; inhibition, % at 3.39 µM; actives 1.5% (n = 330,000);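 active means inhibition above the mean inhibition across the screen plus 3 SD, cut at about 25% in these data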;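 further: inhibitors block binding of the rhodamine activity-based probe so polarization drops; 0% = enzyme with DMSO and 100% = wells lacking pPAFAH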
# Starred values were filed as active, the others as inactive; nt = not tested or not shown.
SMILES,PAFAH1B3 inh,PAFAH1B2 FP inh,CTSL1 counter,PP5 inh,PAFAH2 FP inh,pPAFAH FP inh
CCOC(=O)C1CCCN(S(=O)(=O)c2cc3[nH]c(=O)c(=O)[nH]c3cc2C)C1 (configuration not stated),4,26*,3,2,1,7
CN(CC(=O)NCc1ccc(F)cc1)CC(=O)Nc1ccc(Cl)c(C(F)(F)F)c1,-2,6,2,1,-3,12
Cc1sc2ncnc(SCC(=O)N3CCCCC3)c2c1C,4,2,4,2,-2,-4
CCc1ccccc1C1=CC(=O)C[C@H](c2ccc(OC)cc2)C1,9,2,nt,nt,-1,6
O=C(CSc1ccccn1)NCc1ccc2c(c1)OCO2,6,2,17*,1,-1,6
N#Cc1c(-c2ccccc2)nc(SCc2ccc(Cl)cc2)[nH]c1=O,-1,35*,0,6,-10,8
O=C(O)Cc1ccc(-c2ccccc2-c2ccccc2)cc1,4,80*,-3,-1,-7,29*
Cc1ccc(SCC(=O)OCC(=O)NCCc2ccccc2)cc1C,12,12,nt,2,0,30*
O=c1oc2ccccc2nc1/C=C(O)/C=C\c1ccccc1,-2,6,-6,1,2,33*
O=C1N[C@H](Cc2ccccc2)COC(=O)[C@H](Cc2ccc(F)cc2)CC/C=C/C[C@H]1CC(=O)N(CCO)Cc1ccccc1,4,3,nt,nt,4,6
N#Cc1ccccc1OCC(=O)NCC(c1cccs1)N1CCOCC1 (configuration not stated),1,-2,4,0,-9,2
CCCCn1c(N)c(N(C)C(=O)c2cc3c(s2)CCCCC3)c(=O)[nH]c1=O,3,2,nt,2,1,12
CC(Sc1nnc(C2CC2)n1C1CC1)C(=O)Nc1cccc(S(=O)(=O)N2CCOCC2)c1 (configuration not stated),6,0,nt,1,-2,-9
CCCOc1ccc(N)cc1N,15,8,3,11*,8,26*
Cc1ccc(C(=O)/C=C/c2ccc(-c3ccccc3[N+](=O)[O-])o2)cc1,-5,6,3,2,14,7
COc1ccc(NS(=O)(=O)c2ccc(NC(=O)Cc3cccs3)cc2)cc1,6,8,-3,3,-7,26*
C=CCN(Cc1ccc(OC)c(OC)c1)C(=O)c1cc2cc(F)ccc2[nH]1,-4,1,5,1,-6,-1
COc1oc(C(=O)NC2CCCCC2)c(-c2ccc(Cl)cc2)c1S(=O)(=O)c1ccccc1,-1,32*,nt,nt,5,nt
COc1cc(C(=O)O[C@H]2C/C(C)=C/CC[C@]3(C)O[C@@H]3C(O)C2C(C)C)cc(OC)c1OC (some centres not stated),4,5,5,3,-4,2
S=C(NN=C1CCCCCC1)Nc1ccc(Cl)cc1,11,3,2,-1,-2,1
Cc1ccc(S(=O)(=O)CCC(=O)N(CCN2CCOCC2)c2nc3ccccc3s2)cc1,2,4,11,-2,8,3
Clc1ccc2c(N/N=C/c3ccccc3Br)ccnc2c1,2,-5,0,3,-6,-1
c1ccc(-c2nc(-c3ccco3)n3ccccc23)cc1,3,3,3,-2,1,25*
Cc1cc(C)cc(Nc2ccc(C(=O)O)cc2N)c1,12,6,0,3,17,18
C=CCn1nnnc1SCC(=O)Nc1cccc(C(F)(F)F)c1,8,-9,2,3,2,0
SMILES,PAFAH1B3 inh,PAFAH1B2 FP inh,CTSL1 counter,PP5 inh,PAFAH2 FP inh,pPAFAH FP inh
CCN(CC)c1ccc(S(=O)(=O)N2CCCCC2)cc1NC(=O)CSCc1c(C)noc1C,10,0,nt,nt,7,nt
COc1ccc(N2C(=O)C(Cl)=C(Nc3ccccc3O)C2=O)cc1,0,4,50*,0,1,8
O=C(O)c1ccccc1NS(=O)(=O)c1ccc(N/N=C/c2cccc(O)c2O)c([N+](=O)[O-])c1,48*,44*,nt,nt,63*,nt
CCCOc1ccc(C(=O)O/N=C(\CC)c2ccc(C)cc2)cc1,-2,-4,1,-1,-4,20
Cc1ccc(/C=C2\SC(=S)N(CCC(=O)NNC(=O)c3ccc(O)cc3)C2=O)cc1,-147,-86,6,-1,-124,-46
CCCNC(=O)COc1ccc(S(=O)(=O)Nc2ccc(C)cc2)cc1,0,7,1,2,-5,30*
CCN(CC(=O)Nc1c(F)cccc1F)C(=O)COc1ccc2c(c1)CCC2,0,5,0,0,-5,1
COc1ccc2c(c1)CN(C)S(=O)(=O)c1ccccc1-2,9,2,nt,nt,-1,5
COc1ccccc1C1=NC(c2ccc(C)cc2)N=C1C (configuration not stated),8,8,-1,3,-4,25*
O=C1CCNc2cc3ccccc3cc21,9,3,-4,5,4,31*
COc1cc(SC)ccc1C(=O)OCC(=O)NC1CC1,9,5,-3,-1,4,3
CC(C)(C)C(=O)Nc1ccc(C(=O)CSc2nnc(C3CC3)n2C2CC2)cc1,2,-3,nt,1,0,1
CN1CCN(C(=O)CSc2nc(-c3cccs3)cc(-c3cccs3)c2C#N)CC1,6,4,0,1,19,28*
O=C(COc1ccccc1Cl)Nc1cc(Cl)ccc1O,1,1,nt,nt,-4,nt
CC(=O)NCc1ccc(C(=O)COC(=O)COc2ccc(Cl)c(C)c2)s1,6,5,nt,nt,4,27*
Cc1ccccc1N=Cc1cccc(O)c1O,2,9,2,1,3,32*
O=S(=O)(c1ccccc1)N(F)S(=O)(=O)c1ccccc1,11,10,nt,-1,11,1
CCCCC1=CC2=CC(=O)C(C)(OC(=O)c3ccc(Cl)nc3)C(=O)C2=CO1 (configuration not stated),nt,nt,-2,0,nt,53*
CCS(=O)(=O)c1ccc(O)c(NC(=O)COc2ccc(Br)cc2)c1,3,34*,1,1,80*,5
CC(CC(=O)NC1CCCCC1)S(=O)(=O)c1ccc2c(c1)NC(=O)CO2 (configuration not stated),8,6,4,-1,17,2
COc1ccc(CC(=O)c2c(O)cc(O)cc2O)cc1OC,4,1,10,-2,-7,25*
